# Rows were chosen to be rich in hits. Some 28% of all compounds tested hit in one or more screens of this group.
# CYP2C19 act: human CYP2C19 activators, primary screen, biochemical, luminescence; Cytochrome P450 2C19 (Homo sapiens), P33261; recombinant CYP2C19, luciferin-H EGE luminescence; stronger effect = higher value; 0 = fully inhibited enzyme, 1 = untreated enzyme; activation factor at 5 µM; 96,000 tested, under 10 active; AID 1025, 2008;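 active = activation factor of at least 2 at 5 µM in the primary screen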;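 also: 0 = wells with 2.5 mM tranylcypromine and 1 = vehicle-only wells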
# Mac1 fbg enh: enhancers of CD11b/CD18 adhesion to fibrinogen, primary screen, K562 cells, luminescence; ATPlite luminescence; activation, % at 10 µM; 0.07% of 93,000 active; AID 1499, 2009;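 active = 10 µM primary screen giving 50% or more activity, confirmed by 40% or more on retest at that dose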
# Target sequence (P05107 whole entry, looked up, other chains not shown): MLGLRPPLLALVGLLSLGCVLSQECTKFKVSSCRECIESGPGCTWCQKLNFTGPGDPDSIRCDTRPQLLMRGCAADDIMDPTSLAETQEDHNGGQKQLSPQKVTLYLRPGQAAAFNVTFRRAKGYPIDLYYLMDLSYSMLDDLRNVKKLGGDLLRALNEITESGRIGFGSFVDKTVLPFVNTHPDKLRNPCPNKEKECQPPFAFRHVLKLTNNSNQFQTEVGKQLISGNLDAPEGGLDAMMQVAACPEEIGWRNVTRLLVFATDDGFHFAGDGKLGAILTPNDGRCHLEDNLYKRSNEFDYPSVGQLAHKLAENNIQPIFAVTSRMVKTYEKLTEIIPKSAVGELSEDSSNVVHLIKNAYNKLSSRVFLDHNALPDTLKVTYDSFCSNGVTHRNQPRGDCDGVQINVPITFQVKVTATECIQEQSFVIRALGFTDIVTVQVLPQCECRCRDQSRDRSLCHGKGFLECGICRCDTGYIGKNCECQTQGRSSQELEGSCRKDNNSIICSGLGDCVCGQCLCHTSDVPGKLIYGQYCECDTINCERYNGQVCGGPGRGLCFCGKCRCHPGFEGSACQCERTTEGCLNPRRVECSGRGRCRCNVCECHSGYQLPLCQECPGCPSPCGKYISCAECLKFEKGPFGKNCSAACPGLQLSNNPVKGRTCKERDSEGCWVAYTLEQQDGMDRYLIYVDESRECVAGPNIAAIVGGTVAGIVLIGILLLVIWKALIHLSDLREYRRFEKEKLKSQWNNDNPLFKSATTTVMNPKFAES
# CYP2C9 inhib: blockers of cytochrome P450 2C9 activity – biochemical, luminescence, ADME assay, primary screen. CYP2C9 Supersomes, luciferin-H conversion. inhibition, % at 5 µM. 20% of 96,000 active;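 active = blocking of liver enzyme CYP2C9 beyond about 50% at 5 µM, limit read from the data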
# CYP2C9 act: human CYP2C9 activators, primary screen, biochemical, luminescence | Cytochrome P450 2C9 (Homo sapiens), P11712 | recombinant CYP2C9, luciferin-H conversion; stronger effect = higher value; factor 1 = untreated enzyme, 0 = blocked | activation factor at 5 µM | 1.4% of 96,000 active | AID 1024, 2008;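 active = activation factor of 2 or more for CYP2C9 at a 5 µM dose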;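 also: 0 = sulfaphenazole-blocked wells and 1 = vehicle-only wells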
# Mac1 fbg inh: inhibitors of CD11b/CD18 adhesion to fibrinogen, primary screen, K562 cells, luminescence; Integrin beta-2 (Homo sapiens) + Integrin alpha-M (Homo sapiens), P05107+P11215; AID 1497, 2009; ATPlite luminescence; Mn2+ added to activate the integrin; 0.54% of 93,000 active; inhibition, % at 10 µM;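 active = primary inhibition of 50% or more at 10 µM, then 40% or more on retest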
# CYP2C19 inh: blockers of cytochrome P450 2C19 activity – biochemical, luminescence, ADME assay, primary screen. AID 778, 2007. inhibition, % at 5 µM. 21% of 96,000 active. CYP2C19 Supersomes, luciferin-H EGE luminescence, 30 min. P33261;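 active = CYP2C19 inhibition above a set limit at 5 µM in the primary screen, cut at about 50% in these data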;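 also: plate controls were negative control wells for no effect and 2.5 mM tranylcypromine positive control for full effect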
# Numbers without * were called inactive; . = no result shown.
SMILES,CYP2C19 act,Mac1 fbg enh,CYP2C9 inhib,CYP2C9 act,Mac1 fbg inh,CYP2C19 inh
O=C(NC1CC1)C1C2C3C4CC5C3C5C4C12 (stereo not drawn),1,-4,-4,1,9,-2
Cc1ccc2nc(NC(=O)Cn3cc4c(n3)CCCCC4)sc2c1,0.7,3,66*,0.3,-8,29
CCOC(=O)c1c(N)sc(C(=O)Nc2ccc3c(c2)OCO3)c1C,0,-4,84*,0.2,35,98*
CCOC(=O)c1c(-c2ccccc2)oc2ccc(OC)cc12,0.5,0,65*,0.3,4,52*
O=C(c1cnccn1)N1CCN(S(=O)(=O)c2ccc3ccccc3c2)CC1,0.1,0,17,0.8,-4,95*
COc1cccc(-n2c(CNC(=O)OC(C)(C)C)n[nH]c2=S)c1,1,-5,3,1,12,1
O=C(NCc1ccccn1)c1ccc(N2CCCC2=O)cc1,1.2,1,-12,1.1,15,-19
COc1ccc(-n2c(CNC(=O)c3ccc(S(=O)(=O)N4CCCC4)cc3)n[nH]c2=S)cc1,0.9,13,17,0.8,17,10
O=C(Nc1cc2c(cc1Cl)OCCCO2)c1ccccc1,0.9,1,-46,1.5,0,5
Cc1ccc(C)c(N2CCN(C(=O)COc3cc(=O)n(C)c4ccccc34)CC2)c1,0.8,0,3,1,6,17
O=C(CN1C(=O)c2cccc3cccc1c23)NCc1ccc2c(c1)OCO2,0.3,-2,-300,4*,4,68*
CC1(C)C(=O)Nc2ccccc2N1C(=O)COC(=O)C1CCCCC1,0.4,-4,61*,0.4,-2,62*
Cc1nn(Cc2ccc(C(=O)NC3CCCCC3)o2)c(C)c1Br,0.2,0,50*,0.5,-4,76*
Cc1c(NC(=O)C(C)Sc2nnc(-c3ccccc3)o2)c(=O)n(-c2ccccc2)n1C (stereo not drawn),0.3,-4,-11,1.1,-5,70*
O=C(CCc1ccccc1O)N/N=C/c1ccc(Sc2cccc3cccnc23)o1,0.5,-5,99*,0,17,49
CCc1sc(C(=O)Nc2cccc(C(C)=O)c2)cc1C,.,1,.,.,2,.
Cc1ccc2c(CN3C(=O)NC4(CCCCC4)C3=O)cc(=O)oc2c1C,0.7,1,-27,1.3,-14,32
COCCCNC(=O)C(F)(F)C(F)(F)C(=O)NCCCOC,1,-2,-4,1,-7,0
COCCn1c(SCC(=O)Nc2ccc(S(=O)(=O)N3CCOCC3)cc2)nc2ccccc21,0.8,-4,66*,0.3,-7,16
[O-]C1=N/[N+](=C/c2ccccc2Cl)CC1,1.2,-8,-34,1.3,-7,-19
Cc1cccc(C)c1NC(=O)C(NC=O)c1ccc(N(C)C)cc1 (stereo not drawn),0.4,-2,60*,0.4,-1,64*
O=C(O)C1CC=CCC1C(=O)Nc1ccccc1 (stereo not drawn),0.8,0,18,0.8,-11,15
COCCNC(=O)CN(C(=O)CCC(=O)Nc1ccccn1)c1ccc(F)c(Cl)c1,0.7,0,18,0.8,-3,30
O=C(CSc1nc2ccccc2[nH]1)c1ccco1,0.3,0,39,0.6,-16,65*
C#CC(C)(CC)NC(=O)Cn1nnc(-c2ccc(S(C)(=O)=O)cc2)n1 (stereo not drawn),1,-7,17,0.8,3,0
SMILES,CYP2C19 act,Mac1 fbg enh,CYP2C9 inhib,CYP2C9 act,Mac1 fbg inh,CYP2C19 inh
CCOC(=O)Cn1c(S(=O)(=O)Cc2ccc(F)cc2)nc(-c2ccccc2)c1-c1ccccc1,0.5,.,44,0.6,.,52*
COc1ccc(S(=O)(=O)N2CCN(CC(=O)Nc3cccc(F)c3)CC2)cc1,0.5,.,-37,1.4,.,54*
O=C1CCCc2ccccc2N1Cc1c(Cl)cccc1Cl,0,-2,91*,0.1,2,96*
CN(C(=O)CSc1nc(-c2ccccc2)cs1)C1CCS(=O)(=O)C1 (stereo not drawn),0.4,-2,-304,4*,-3,60*
Cc1noc(C)c1CSc1ccccc1C(=O)Nc1nccs1,0.2,-2,32,0.7,-4,76*
Cc1ccccc1OCCCC(=O)Nc1ccccc1C(F)(F)F,0.7,.,-122,2.2*,.,32
O=C(Cn1cnc2ccccc21)N/N=C/c1ccccn1,1,.,29,0.7,.,3
CCC(CC)C1C(C#N)=C(N)Oc2n[nH]c(-c3ccccc3)c21 (stereo not drawn),0.4,-4,-22,1.2,3,57*
N#Cc1ccc(/C=N/NC(=O)c2cc(-c3cccs3)nc3ccccc23)cc1,.,18,.,.,15,.
O=C(NC(Cc1ccccc1)c1ccc2c(c1)OCCCO2)c1ccccc1F (stereo not drawn),0.2,-1,83*,0.2,1,77*
O=C(N/N=C\c1ccc(CN(Cc2ccc(Cl)cc2)S(=O)(=O)c2ccccc2)o1)C(=O)Nc1ccc(F)cc1,0.2,-4,76*,0.2,-5,82*
CN(C)S(=O)(=O)Nc1ccc(NS(=O)(=O)N(C)C)c(S(=O)(=O)c2ccccc2)c1,1.1,-5,36,0.6,-12,-7
COCCN1Cc2cccc(C(=O)N3CCN(c4cc(C)ccc4C)CC3)c2C1=O,0.3,-1,71*,0.3,-6,75*
COc1ccc(C(C(=O)NC2CCCC2)N(Cc2ccc(F)cc2)C(=O)c2ccn[nH]2)cc1OC (stereo not drawn),0.7,.,0,1,.,33
O=C(Cn1cnc2ccccc21)Nc1cc(C(F)(F)F)ccc1N1CCOCC1,0.8,0,29,0.7,-4,22
COc1cc(CNCCc2ccc(S(N)(=O)=O)cc2)ccc1OCc1ccc(Cl)cc1,0.5,-5,36,0.6,7,53*
Cc1ccc(S(=O)(=O)Nc2ccc3c(c2)CCC3)cc1C,.,-3,.,.,36,.
N#CC1=C(N)Oc2cc(N)ccc2C1C1CC=CCC1 (stereo not drawn),0.1,0,76*,0.2,39,89*
O=C(COc1ccc(Cl)cc1)N1CCN(C(=O)c2cccc(F)c2)CC1,0.8,1,-1,1,5,23
Cn1cccc1/C=N/n1cnnc1,1,0,0,1,-19,0
COc1ccc(-c2oc3ncnc(NCCN4CCOCC4)c3c2-c2ccc(OC)cc2)cc1,0.8,-2,30,0.7,2,23
CC(C(N)=O)N1C(=O)c2cccc3cccc1c23 (stereo not drawn),1,-2,-220,3.2*,-1,-3
c1ccc(SCc2nc(-c3cccnc3)no2)cc1,0.1,3,59*,0.4,8,93*
COc1ccccc1-c1nc(-c2ccc(Br)cc2)no1,1,0,-16,1.2,2,-1
